This is an account of results in the supplement of paper PMC6555819.

The assay relates to VDR:RXRa (NR concentration 270 nM, RXRa partner concentration 90 nM). Put plainly: PBM binding z-score (relative to random genomic background probes); higher = stronger binding; sequences stand for … in GC…GCGATTGACAGCGTAGAATGAAGG
As for the experimental part:
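Protein-binding microarray (Agilent 4x180K custom design, double-stranded 60-nt probes: 5' GC cap, 34-nt variable region, 24-nt constant primer region; full probe sequence given). Purified or IVT nuclear receptor:RXRα heterodimers (3:1 NR:RXRα, mostly 270:90 nM) or homodimers were incubated for 1 h in PBS with 2% milk and no ligand, then detected with Alexa488 antibodies. Fluorescence from o1-orientation probes (~5 replicates averaged) was converted to z-scores against 500 random hg19 background probes. Variable regions are seed direct-repeat (DR0–DR5) sites, all their single-nucleotide variants and half-site ablations.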
The sequence GATCCAGGGTCAAGGCCAGAGTACGCGTATTGAT showed a PBM binding z-score of 4.58.
The value for TCTTGTAGAGCAAGCAGGTTAAGAAAGCCTGAGT was -0.323; that for CCAAACAGGTGAAAGGTAACTCAGTCTGGTACGC was 0.991.
To CGAACGAGGGCATCAGTTGATAGCAAATGCCGAT belongs 0.559; to TCGAGTTGGTTACCAATGGGGCATTCAGCTTTCT, -0.461; to TGAATGAGGTTATAAGATGAGGGAACGTTGCAAA, 0.832.
With TCTGATAGGTCAGTTGGTCAGCTAACGAGCTGCC, the PBM binding z-score came to 0.777.
CCGAGTAGGTTATTGGGCATTCAGGCAACGGTGA: the PBM binding z-score is -0.494.
As to GCATATAGGTAATACAAGGTGATAGTCCGATTGT, the PBM binding z-score is -0.0322.
To GCTGCTAGGTCAGGTTGGTCAGCTAGCGGGTACG belongs 0.267; to GTACCAAGCTGAATAGGTCGTTGATGAGTAGGCG, -0.239; to ATCTCAAGGTAAGACTCAGTTCAGTGAAGAACGC, 1.27.
To ATCTCTAGGTAAGGATAGTTCAGTGAATGCAAAT belongs 0.733; to CGTCCAAGGTCAATGTCAGTGAAAGAGACTCGAA, 3.45; to CGAACTAGGTCAGAACAGGACAGTCAAGGATGAT, 0.754.
Turning to TCTAGCAGGGCAGAGGGTCACTCAAGAGGTACGG, the PBM binding z-score is 1.63.
Turning to TATACCGGGTCAAAGGCCAGAGTACGAATGTCGA, the PBM binding z-score turned out to be 3.9.
In the case of AGAATGACGTTATACGTAGATCAGGGAAGAAAGT, the PBM binding z-score is -0.532.
The value for GCAGACAGGTGAAACGTAGGTAACTCAGGGTGGC was -0.315.
The value for TTACCAAGGTGAATGTCGTTGATCCCTCTGTAGA was 0.328; that for TCATATATGTAAATGCTAGGTGAAAGTCCGATCT was 0.934; that for GCGACTGGGGCATCAGCAGGTTCCCATAACTTAA was -0.515.
The sequence CCTAGCAGGCCAGGGTCCCTCAAGCATTTCGCTT had a PBM binding z-score of -0.596.
To CCTAGTGGGCCATTCAGAGGTCATTGATCATATG belongs 3.85; to GCTTGTAGATCGAGGTTAAGAAAGACTAAGCTAA, 0.413.
CCTACTAGGCCACGAAAGGTCATTGATTCAGTGA showed a PBM binding z-score of 4.42.
On to GCGAGTGGGGCATCAGCAGGTTACCATAACTTAA, for which the PBM binding z-score is 0.049.
In the case of ACTACTAGTTGACTTAGGGCAACCGATACGACGC, the PBM binding z-score stood at 0.191.
The value for TCGAGTAGATTAGTCGGGGCATTCAGCCAACATA was -0.0689; that for CGTCCATGGTCATAGGAGGTCAGTGAAGACAGAT was 2.94.
The value for ATCTCTAGGAAAAGATAGTTCAGTGAATGCAAAT was 0.581.
The sequence TAGCCTAGGCCATTGGGCCAGTATAGTACGCATC showed a PBM binding z-score of -0.626.
The value for ATCTCTAGGTAAAGTCCAGTGAAAGATCGATAGA was -0.12; that for TCTTGTAGATCAAGAGAGGTTAAGAAAGTGCGCT was 1.77.
For the sequence CCTACTGGGCCAAGGTCATTGATCAGTCAAAGCA, the PBM binding z-score was 3.15.
For the sequence ATCTCTAGGTAATAGTTCAGTGAATCCCGAGGAT, the PBM binding z-score amounted to 0.188.
For the sequence CAAACTAGGTCAAAGGTCGAAGTCGAGCCAACCA, the PBM binding z-score is 5.03.
On to AGAATGAGGTTACCAAATATCAGGGAAACGCTTG, for which the PBM binding z-score is 1.34.
TCAGTCAGGTGAAGGTAACTCAGGTACGCAGTCG had a PBM binding z-score of 0.652.
The value for GCGACTGGGGCAAAGCTGGTTACCATAAGGTTGG was -0.475.
